A short description of test [1]: BET inhibitor-based combinations targeting novel dependencies in MECOM-rearranged (r) AML: AML-194 cell line (AID 2202237; note: nearly all actives have a fitted effect of over 40% in size). The note with it: AML-194 (MECOM-r AML) viability, CellTiter-Glo, 48 h; series mostly up to 46 µM. The method in brief:
(§1)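 Readout: CellTiter-Glo luminescence. Exposure: 48 h, 11 concentrations, 500 cells/well. Metric: AUC and within-line Z-AUC after DMSO/empty-well normalization.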
(In general: In ATP-based viability assays light output follows the ATP content of the culture.)

A short description of test [2]: BET inhibitor-based combinations targeting novel dependencies in MECOM-rearranged (r) AML: HNT-34 cell line (AID 2202234). Note: nearly all actives have a fitted effect of over 35% in size. The note with it: HNT-34 AML viability, CellTiter-Glo luminescence, 48 h; series mostly up to 46 µM. An outline of the steps: (§2)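 Seeding density was 500 cells/well, and drug exposure lasted 48 hr under standard culture conditions. Read-out used CellTiter-Glo reagent with a 15 min room-temperature incubation before luminescence measurement; AUC and Z-AUC summarize the normalized responses.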

The nature of test [3]: BET inhibitor-based combinations targeting novel dependencies in MECOM-rearranged (r) AML: UCSD-AML1 cell line (AID 2202235). Note: nearly all actives have a fitted effect of over 40% in size. Particulars: UCSD-AML1 AML cells viability, CellTiter-Glo, 48 h; series mostly up to 46 µM. The method in brief: as §2
Test [4] is described as follows: BET inhibitor-based combinations targeting novel dependencies in MECOM-rearranged (r) AML: OCI-AML3 cell line (AID 2202232). Note: nearly all actives have a fitted effect of over 35% in size. The note with it: CellTiter-Glo luminescence, 48 h; Potency: OCI-AML3 viability; series mostly up to 46 µM. The method in brief: as §1
Test [5] is described as follows: BET inhibitor-based combinations targeting novel dependencies in MECOM-rearranged (r) AML: AML-191 cell line (AID 2202236; note: nearly all actives have a fitted effect of over 35% in size). The note with it: AML-191 viability, CellTiter-Glo luminescence, 48 h; series mostly up to 46 µM. The method in brief:
as §1

A short description of test [6]: BET inhibitor-based combinations targeting novel dependencies in MECOM-rearranged (r) AML: MV-4-11 cell line (AID 2202233). Note: nearly all actives have a fitted effect of over 45% in size. The note with it: MV-4-11 AML viability, CellTiter-Glo luminescence, 48 h; series mostly up to 46 µM. The method in brief: as §2
Test [7] can be described thus: BET inhibitor-based combinations targeting novel dependencies in MECOM-rearranged (r) AML: SET-2 cell line (AID 2202231).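 For viability: plate controls were DMSO treated cells for no effect and wells without cells for full effect.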 Note: nearly all actives have a fitted effect of over 35% in size. The note with it: SET-2 AML cells viability, CellTiter-Glo luminescence, 48 h; viability: stronger effect = lower value, concentration not given here. An outline of the steps:
as §1

The structures appear in SMILES notation. Inconclusive results are not listed. A number with no mark means an inactive call. Activity calls are given as the source filed them. Calls come from the whole dose curve; as a rule, active = well fitted curve in the direction sought with a large enough effect; inconclusive = small, poorly fitted or top-dose-only effect, or another doubt; inactive = no such curve, though single readings can be large; an effect the other way counts as inactive or inconclusive.

By viability is commonly meant a per cent measure of how many cells are alive, often set against a control.
Potency is the fitted concentration of half-maximal effect.

Take `CC(=O)O[C@@]12CO[C@@H]1C[C@H](O)[C@@]1(C)C(=O)[C@H](O)C3=C(C)[C@@H](O)C[C@@](O)([C@@H](OC(=O)c4ccccc4)[C@H]21)C3(C)C`: the Potency in test [1] was 23500 nM (active).

On to `O=P1(NCCCl)OCCCN1CCCl` (configuration not stated), for which the Potency result in test [2], in test [3] and in test [1] was “inactive” in each case.

As to `O=C(O)C1=CCCN(CCOC(c2ccc(C(F)(F)F)cc2)c2ccc(C(F)(F)F)cc2)C1`, in test [1], the Potency result was “inactive”.

Regarding `CN(C)[C@@H]1C(=O)C(C(N)=O)=C(O)[C@@]2(O)C(=O)C3=C(O)c4c(O)cccc4[C@@](C)(O)[C@H]3C[C@@H]12`, the Potency result in test [4], in test [3] and in test [5] was “inactive” each time.

For `COc1cc2c(cc1F)C(c1ccccc1Cl)=Nc1c(n[nH]c1C)N2`, the Potency is 3720 nM (active) in test [4], 1860 nM (active) in test [6] and 2350 nM (active) in test [1].

Regarding `C[C@H]1[C@H](O)[C@@H](C)/C=C/C=C/CC/C=C/C=C/C=C/C=C/[C@H](O[C@@H]2O[C@H](C)[C@@H](O)[C@H](N)[C@@H]2O)C[C@@H]2O[C@](O)(C[C@@H](O)[C@H](O)CC[C@@H](O)C[C@@H](O)C[C@@H](O)CC(=O)O[C@H]1C)C[C@H](O)[C@H]2C(=O)O`, in test [7], the viability was 99%. Moreover, the Potency entry in test [6], in test [3], in test [5] and in test [1] was “inactive” each time.

On to `C[C@@H]1O[C@@H](O[C@@H]2C=C3CC[C@@H]4[C@H](CC[C@]5(C)[C@@H](c6ccc(=O)oc6)CC[C@]45O)[C@@]3(C)CC2)[C@H](O)[C@H](O)[C@H]1O`, for which the figures for the Potency in test [4], in test [3] and in test [1] were 14.8 nM (active), 18.6 nM (active) and 14.8 nM (active), respectively.

Turning to `CC(C)[C@H]1C(=O)N[C@H](CO)Cc2c[nH]c3cccc(c23)N1C`, the Potency in test [6] is 1150 nM (active); in test [2] it was 51.2 nM (active).

For the compound `O=c1cccc2n1CC1CNC[C@H]2C1`, the Potency result in test [4], in test [2], in test [3], in test [5] and in test [1] was “inactive” each time.

Take `COC(=O)[C@]12CCC(C)(C)C[C@H]1[C@H]1C(=O)C=C3[C@@]4(C)C=C(C#N)C(=O)C(C)(C)[C@@H]4CC[C@@]3(C)[C@]1(C)CC2`: the Potency is 2350 nM (active) in test [7]; 1660 nM (active) in test [2]; 1480 nM (active) in test [3]; 1860 nM (active) in test [5]; 2630 nM (active) in test [1].

Consider `C=C(C)[C@@H]1CCC(C)=C[C@H]1c1c(O)cc(CCCCC)cc1O`, for which the Potency in test [6] was 18600 nM (active).

For the origin of these results see PubChem BioAssay (NCATS).
